Compound activity from PubChem.
Hits are enriched below; roughly 0.9% of the tested compounds scored in any of these assays.
RXFP1 antagonist: antagonists of human relaxin receptor RXFP1 | Q9HBX9 | 0.59% of 350,000 active | HEK293-RXFP1, relaxin-stimulated cAMP HTRF, 30 min; stronger effect = lower value | activity change, negative = inhibition, % at 57.5 µM | AID 1259400;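 active = activity change of -60% or lower, but not beyond a set lower limit; inconclusive = change between -60% and -40%, or beyond the set limit; inactive = change above -40%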
Target sequence (Q9HBX9 whole entry, looked up): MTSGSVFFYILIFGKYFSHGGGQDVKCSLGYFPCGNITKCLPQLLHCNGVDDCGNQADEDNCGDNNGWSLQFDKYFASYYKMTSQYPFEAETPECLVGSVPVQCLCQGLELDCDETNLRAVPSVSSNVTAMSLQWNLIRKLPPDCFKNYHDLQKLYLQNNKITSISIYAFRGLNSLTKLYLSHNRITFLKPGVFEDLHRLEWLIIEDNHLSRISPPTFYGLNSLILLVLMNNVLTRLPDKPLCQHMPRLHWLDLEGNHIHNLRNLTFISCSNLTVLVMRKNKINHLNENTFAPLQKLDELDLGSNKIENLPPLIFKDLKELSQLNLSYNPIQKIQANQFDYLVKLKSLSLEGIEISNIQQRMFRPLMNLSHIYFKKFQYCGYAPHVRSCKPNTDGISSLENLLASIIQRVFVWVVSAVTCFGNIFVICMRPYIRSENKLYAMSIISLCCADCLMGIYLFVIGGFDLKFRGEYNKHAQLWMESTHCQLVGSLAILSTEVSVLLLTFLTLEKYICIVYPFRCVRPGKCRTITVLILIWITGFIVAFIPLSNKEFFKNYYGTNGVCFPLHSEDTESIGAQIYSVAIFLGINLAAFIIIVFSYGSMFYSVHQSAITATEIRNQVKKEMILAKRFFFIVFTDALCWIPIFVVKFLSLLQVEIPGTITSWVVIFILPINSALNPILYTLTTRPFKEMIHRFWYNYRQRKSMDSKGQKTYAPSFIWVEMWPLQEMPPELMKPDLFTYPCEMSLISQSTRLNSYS
gsp ag: activates gsp, the McCune-Albright syndrome mutation | gsp mutant cells, cAMP HTRF, 30 min | Potency, µM (top dose mostly 76.9 µM), most hits filed as activators | 0.13% of 340,000 active | AID 624287; active = well fitted activation curve with a large enough effect; inconclusive = small, poorly fitted or top-dose-only effect, or another doubt; inactive = no such curve, though single readings can be large or run the other way; cell line not stated here;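 note: phosphodiesterase inhibitor Ro 20-1724 added with compounds to block cAMP breakdown; nearly all actives have a fitted effect of over 60% in size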
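Cells stably selected in G418 were plated at 2000/well, grown 16-24 hr, then given compounds in DMSO with the PDE inhibitor […] (300 uM solution added) for 30 min at 37C; cAMP was read by HTRF.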
RXFP1 ag: RXFP1 (human) receptor agonism; 0.3% of 370,000 active; AID 2676; Q9HBX9; HEK293T-RXFP1 cAMP TR-FRET, 30 min; response scale: percent of porcine relaxin response, buffer zero; Potency, µM (doses to about 57.5 µM), actives largely listed as activators; active = well fitted activation curve with a large enough effect; inconclusive = small, poorly fitted or top-dose-only effect; note: nearly all actives have a fitted effect of over 60% in size
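Agonist response is measured as cAMP accumulation in an RXFP1-transfected HEK293T line under PDE4 inhibition. Values are scaled between buffer-only and 29 nM porcine relaxin, and EC50s come from standard Hill equation fits.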
gsp antagonist: antagonists of gsp mutant (McCune-Albright syndrome); Potency, µM (series often up to 76.9 µM), most hits filed as inhibitors; gsp-mutant cells, cAMP HTRF, 30 min; AID 624288; 0.4% of 340,000 active; calls by dose curve; cell line not stated here;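 note: intracellular cAMP measured with PDE inhibitor Ro 20-1724 present during compound exposure; nearly all actives have a fitted effect of over 65% in size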
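HTRF cAMP read-out (cAMP-d2 plus anti-cAMP antibody-K in lysis buffer, 30 min RT). Before lysis, cells are exposed to compounds with […] for 30 min at 37C in DPBS containing Ca/Mg, BSA and Tween 20.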
Each line names hits and unclear results; the compound was inactive in the other large screens.

Cc1cccc(-n2ncc(C(=O)N3CCN(C4CCCCC4)CC3)c2C2CCN(C(=O)OC(C)(C)C)CC2)c1	none (no result: gsp ag, gsp antagonist)
COc1ccc(OC)c(C2C(C(=O)c3cc4ccccc4o3)=C(O)C(=O)N2c2cc(C)on2)c1 (centres undefined)	gsp ag 14.1µM, RXFP1 ag inconclusive (no result: RXFP1 antagonist)
O=C1NC(=S)SC1=Cc1ccc(Cl)cc1	gsp antagonist 28.2µM (no result: RXFP1 ag)
CN(CC(=O)NCc1ccc(F)cc1)S(=O)(=O)c1ccc2c(c1)n(C)c(=O)c(=O)n2C	none
O=C(Nc1ccc(OC(F)F)c(Cl)c1)c1cccc(OC(F)F)c1	gsp antagonist 39.8µM
CCc1ccc(NC(=O)CSc2nc(-c3cccc(OC)c3)nc3c2Cc2c(CO)cnc(C)c2O3)cc1	none (no result: gsp ag, gsp antagonist)
CCN(CC)S(=O)(=O)c1ccc(NC(=O)Cn2ncc3c([nH]c4ccccc43)c2=O)cc1	none (no result: gsp ag, gsp antagonist)
O=[N+]([O-])c1cccc(-c2nc3ccc([N+](=O)[O-])cc3[nH]2)c1	gsp ag inconclusive
CC(=O)N1CCN(S(=O)(=O)c2cccc(C(=O)Nc3ccc4c(c3)OCO4)c2)CC1	gsp antagonist 11.2µM
COc1ccc(C(=O)NNc2ncnc3c2cnn3-c2cccc(Cl)c2)cc1OC	none (no result: gsp ag, gsp antagonist)
Cc1ccc(CN(Cc2ccco2)C(=O)COc2cccc(C)c2C)o1	RXFP1 antagonist -96.1 (no result: gsp ag, gsp antagonist)
Cc1c(C#N)c2ncn(CCCN(C)C)c(=O)c2n1-c1ccccc1	none
Cc1cccc(-c2nc(CSCC(=O)N3CCN(c4ccccn4)CC3)c(C)o2)c1	gsp antagonist 32µM
COc1ccccc1NC(=O)c1c(C)cc(C)nc1SCC(=O)Nc1cccc(C)c1	none (no result: gsp ag, gsp antagonist)
Cc1n[nH]c(=O)n(N=Cc2c[nH]c3ccccc23)c1=O	none (no result: RXFP1 ag, gsp antagonist)
O=C(NC12CC3CC(CC(C3)C1)C2)c1ccc(-c2ccc(Br)cc2)o1	gsp ag inconclusive
COc1ccccc1NC(=O)C(=O)c1cc(C)n(-c2cc(C)cc(C)c2)c1C	none (no result: gsp ag, gsp antagonist)
O=C(CSc1ccc2nnc(-c3cccnc3)n2n1)Nc1ccccc1	gsp ag inconclusive, RXFP1 ag 15.8µM
COc1ccc(Cn2c(=O)[nH]c3cc(C(=O)NCCC(C)C)ccc3c2=O)cc1	none (no result: RXFP1 antagonist, gsp ag, gsp antagonist)
Cc1ccc(C(=O)NNc2cc(N3CCCC3)nc(N3CCCC3)n2)cc1	RXFP1 antagonist -62
CCOc1ccc(/C(O)=C2/C(=O)C(=O)N(c3ccccn3)C2c2ccc(F)cc2)c(C)c1 (centres undefined)	gsp ag 16µM
CCOC(=O)c1ccc(NC(=O)N2CC3CCCN3c3ccccc32)cc1 (centres undefined)	none (no result: gsp ag, gsp antagonist)
COc1cc(C2/C(=C(\O)c3ccc4c(c3)OCCO4)C(=O)C(=O)N2Cc2ccco2)cc(OC)c1OC (centres undefined)	gsp ag inconclusive
O=C(c1ccc(Oc2ccc([N+](=O)[O-])cc2Cl)cc1)N1CCCC1	gsp antagonist 11.2µM
COc1cccc(N2C(=O)CSC23C(=O)N(CC(=O)NCc2ccc(C)cc2)c2ccccc23)c1 (centres undefined)	none (no result: RXFP1 antagonist, gsp ag, gsp antagonist)
Cc1ccccc1CC1SC(N=C(N)N)=NC1=O (centres undefined)	none
CCN(CCNC(=O)c1ccc(CSc2nc3ccncc3[nH]2)cc1)c1ccccc1	none (no result: RXFP1 antagonist)
Cc1ccc2nc(SCC(=O)Nc3ccc(F)cc3)nc(=O)n2c1	gsp ag 14µM
CCCCCCCCCn1c2c(c(=N)c3c1CCC3)CCC2	RXFP1 antagonist -70.2
Clc1ccc(C2=NNC(=NCc3ccccc3)SC2)cc1	gsp antagonist 7.08µM
O=C(Cn1cnc2c(nnn2-c2ccccc2)c1=O)NCC1CCCO1 (centres undefined)	gsp ag inconclusive, RXFP1 ag inconclusive
CC(=O)Nc1c(Cl)cc(Cl)c2c1Cc1cc(Cl)ccc1-2	RXFP1 antagonist -101 (no result: RXFP1 ag)
O=C(NCc1cccc(Cl)c1)NCc1noc2ccccc12	none (no result: gsp ag, gsp antagonist)
CC(CC(=O)N1CCN(c2cccc(Cl)c2)CC1)S(=O)(=O)c1ccc2c(c1)NC(=O)CO2 (centres undefined)	gsp antagonist 28µM
Cc1ccc(C2=NN(C(=O)CCCC(=O)O)C(c3ccco3)C2)cc1 (centres undefined)	none
CC(=O)N1CCCc2cc(S(=O)(=O)NCc3ccc(N(C)C)cc3)ccc21	none (no result: gsp ag, gsp antagonist)
CC(C)Cc1ccc(C(C)CC2=CCC(CN(C)C)C2=O)cc1 (centres undefined)	RXFP1 antagonist -83 (no result: RXFP1 ag)
c1ccc(CCNc2nc(-c3ccccc3)cs2)cc1	none (no result: gsp ag, RXFP1 ag, gsp antagonist)
CC(C)[C@@H]1CC[C@@H](C)C[C@H]1OC(=O)C[n+]1cc(-c2ccc(Cl)cc2)n2c1CCCCC2	RXFP1 antagonist -74
O=S(=O)(NCCc1csc2nc(-c3ccc(F)cc3)nn12)c1ccc2c(c1)OCCO2	none (no result: gsp ag, gsp antagonist)
O=C(N/N=C/c1ccc(-c2ccccc2)o1)c1ccccc1O	RXFP1 antagonist -85, gsp ag inconclusive
O=C1CCc2cc(NS(=O)(=O)c3ccc([N+](=O)[O-])cc3)cc3c2N1CCC3	none
CN1C(=O)/C(=C/c2ccccc2F)Sc2ccc(C(=O)N3CCCC3)cc21	gsp antagonist 28µM
COc1ccc(OC)c(C2C(C(=O)c3ccc(C)o3)=C(O)C(=O)N2c2cc(C)on2)c1 (centres undefined)	gsp ag inconclusive, RXFP1 ag inconclusive
CC1=NNC(=O)/C1=C\c1cn(-c2ccccc2)nc1-c1ccc(F)cc1	RXFP1 antagonist -61
O=C1CCSC2(C(=O)N(Cc3ccc(F)cc3)c3ccccc32)N1c1ccc(F)c(F)c1 (centres undefined)	RXFP1 antagonist -72.0 (no result: gsp ag, gsp antagonist)
COc1cc(NC(=O)COc2cc(O)c3c(c2)OC(C)(C)CC3=O)cc(OC)c1OC	gsp antagonist 35µM (no result: RXFP1 antagonist, gsp ag)
O=C1C=CC2(O[C@H](c3ccccc3)[C@@H](c3ccccc3)O2)[C@H](Sc2ccccc2O)C1	RXFP1 antagonist -99 (no result: RXFP1 ag)
COc1ccc(N2C(=O)CC(Sc3nnc(-c4ccccc4)o3)C2=O)cc1 (centres undefined)	gsp ag 28µM
O=C(O)C1Cc2ccccc2CN1C(=O)CSc1nnc2ccccn12 (centres undefined)	RXFP1 ag 35µM
Cc1cccc(-c2nc(CSCC(=O)N3CCN(c4cccc(C)c4C)CC3)c(C)o2)c1	none (no result: gsp ag, gsp antagonist)
CN(C)CCOC(c1ccccc1)c1ccc(Br)cc1 (centres undefined)	none (no result: gsp ag, RXFP1 ag, gsp antagonist)
O=C(NCCN1CCN(c2cccc(Cl)c2)CC1)c1ccc(CSc2nc3ccncc3[nH]2)cc1	gsp antagonist 32µM
CCS(=O)(=O)c1nc(S(=O)(=O)c2ccc(Cl)cc2)c(NCc2ccc(Cl)cc2)s1	none (no result: gsp ag, gsp antagonist)
CC(C)CCn1c2ccccc2c2cc(CC(N)=O)ccc21	RXFP1 antagonist -72
CCCCN(CCCC)C(C(N)=O)c1ccc(OC)cc1 (centres undefined)	none (no result: gsp ag, RXFP1 ag, gsp antagonist)
O=[N+]([O-])c1ccc(N=Nc2c(Cl)cc(O)cc2Cl)cc1	gsp antagonist 16µM
Cc1cccc(CNC(=O)c2oc3c(c2C)-c2nn(Cc4cccc(Cl)c4)cc2CC3)c1	RXFP1 antagonist inconclusive (no result: gsp ag, gsp antagonist)
COc1cc(Nc2nc3c(S(=O)(=O)c4ccccc4)nnn3c3ccc(Cl)cc23)cc(OC)c1	none (no result: gsp ag, gsp antagonist)
O=C(CN1C(=O)C2(SCC(=O)N2c2ccccc2)c2ccccc21)NCc1ccccc1 (centres undefined)	none (no result: RXFP1 antagonist, gsp ag, gsp antagonist)
